More than one record can exist for a structure, and the calls need not agree. Calls of active or inactive are those of the source. Rule for the calls: active = hit-call score of the fitted dose curve at least 0.9, where 1 is the maximum; inactive = score below 0.9.
How the values were obtained:
[1] = CCTE_Mundy_HCI_Cortical_Synap_Neur_Matur_NeuriteSpotCountPerNeuriteLength: CCTE's Synaptogenesis and Neurite Maturation Assay in rat cortical cells for Neurite Spot Count per Neurite Length, Mundy Lab (AID 2284210)
Method in brief: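 Primary rat cortical neurons, compound exposure DIV 7–12, 288.33 h endpoint. Hoechst, anti-MAP2 and anti-synaptophysin labelling; neurite-associated puncta per neurite length scored by automated imaging relative to DMSO controls.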

[2] = CCTE_Mundy_HCI_Cortical_Synap_Neur_Matur_BPCount: CCTE's Synaptogenesis and Neurite Maturation Assay in rat cortical cells for Branch Point Count, Mundy Lab (AID 2284211)
Method in brief: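 Branch point number is quantified by automated imaging of fluorescently labelled neurites and synapses in rat primary cortical neurons exposed from DIV 7 to DIV 12. Activity is analysed relative to DMSO negative control.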

[3] = CCTE_Mundy_HCI_Cortical_NOG_NeuriteCount: CCTE's Neurite Outgrowth Assay in rat cortical cells for Neurite Count, Mundy Lab (AID 2284212);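 note: cells fixed about two days after chemical exposure began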
Method in brief: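 Neurite number per cell from high-content imaging of betaIII-tubulin immunostaining, with Hoechst nuclear counterstain.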

[4] = CCTE_Mundy_HCI_Cortical_NOG_NeuriteLength: CCTE's Neurite Outgrowth Assay in rat cortical cells for Neurite Length, Mundy Lab (AID 2284213);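 for AC50: neurites imaged about 48 to 50 h after chemical exposure began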
Method in brief: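 Neurite length was read by high-content imaging of βIII-tubulin-labelled neurites in rat primary cortical cultures. Activity was fitted relative to DMSO.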

[5] = CCTE_Mundy_HCI_Cortical_Synap_Neur_Matur_NeuriteLength: CCTE's Synaptogenesis and Neurite Maturation Assay in rat cortical cells for Neurite Length, Mundy Lab (AID 2284214)
Method in brief: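 Rat primary cortical cells were plated, treated with AraC at DIV 5 to arrest glial growth, then chemical-dosed with media change at DIV 7 through DIV 12. Fixed cells stained for MAP2, synaptophysin and Hoechst; neurite length quantified by high-content imaging.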

[6] = CCTE_Mundy_HCI_Cortical_Synap_Neur_Matur_NeuriteSpotCountPerNeuron: CCTE's Synaptogenesis and Neurite Maturation Assay in rat cortical cells for Neurite Spot Count per Neuron Count, Mundy Lab (AID 2284215)
Method in brief: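 Developing rat cortical neurons, with glia suppressed by AraC, are exposed to chemicals from DIV 7 to DIV 12. Automated fluorescence imaging of MAP2-labelled neurites and synaptophysin puncta yields a count per neuron, normalised against DMSO wells.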

[7] = CCTE_Mundy_HCI_Cortical_Synap_Neur_Matur_SynapseCount: CCTE's Synaptogenesis and Neurite Maturation Assay in rat cortical cells for Synapse Count, Mundy Lab (AID 2284218)
Method in brief: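 Rat primary cortical cells in 96-well plates received AraC at DIV 5 and were dosed with chemicals at DIV 7 with media change, through DIV 12 (288.33 h). Synapses per neuron counted by high-content imaging of MAP2/synaptophysin/Hoechst staining, versus DMSO baseline.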

[8] = TAMU_PeakParms_SingleDonor1434_Chronotropy: Texas A&M University (TAMU) 1.5-hr Human Induced Pluripotent Stem Cell (iPSC)-derived Cardiomyocytes Calcium (Ca+2) Flux Assay for Cardiotoxicity: Chronotropy (changes in peak frequency) (AID 2284217); settings: actives raise or lower the signal
Method in brief: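 Using fluorescent Ca2+ flux, average beats per second are measured in human iPSC-derived cardiomyocytes treated 90 min (0.5% DMSO vehicle, 0.2–100 uM). Non-beating data points are removed; activity is modeled in both directions relative to DMSO controls.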

[9] = IUF_NPC1a_proliferation_area_72hr: Leibniz Research Institute for Environmental Medicine (IUF) 72-hour Neural Progenitor Cell Proliferation Area Assay (NPC1a) (AID 2284208)
Method in brief: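 Measured in 3D suspension: each well held one primary hNPC sphere grown with EGF and FGF at pH 7.2-7.6. Compound stayed on for 72 h, then area was imaged; spheres lacking growth factors defined reduced proliferation.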

[10] = IUF_NPC1_viability_72hr: Viability Assessment at 72 hours in the Leibniz Research Institute for Environmental Medicine (IUF) Neural Progenitor Cell Proliferation Assay (NPC1) (AID 2284209)
Method in brief: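 Human fetal-cortex neural progenitor spheres (0.25–0.35 mm, one per well) grown in EGF/FGF proliferation medium at 37C, pH 7.2-7.6, exposed 72 h without renewal; viability read as alamar blue resazurin-to-resorufin fluorescence relative to DMSO.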

Measured: AC50

N[C@H]1C(O)O[C@H](CO)[C@H](O)[C@@H]1O (stereo partly drawn)
not listed: [8] | [9] | [10]
inactive: all other assays above

c1ccc2c(c1)ccc1cc3c(ccc4ccccc43)cc12
active: [8] 50 µM

CC1(C)S[C@@H]2[C@H](NC(=O)COc3ccccc3)C(=O)N2[C@H]1C(=O)O
not listed: [8]
inactive: all other assays above

Nc1ncn([C@@H]2O[C@H](CO)[C@@H](O)[C@H]2O)c(=O)n1
active: [4] 7.87 µM
inactive: [9] | [10] | [1] | [2] | [3] | [4] | [5] | [6] | [7]

O=C(O)CCCC[C@@H]1SC[C@@H]2NC(=O)N[C@@H]21
inactive: [8]
